pKd: −log10 of the molar value.
Experiments:
[1] = test system: CDK2
[2] = test system: CDK5
[3] = test system: CDK7
[4] = test system: CDKL5
[5] = test system: CDK8
[6] = test system: CDK9
[7] = test system: CDKL3
[8] = test system: CIT
[9] = test system: CLK1
[10] = test system: CLK3
[11] = test system: CDKL2
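Further: kd values determined as follow-up on hits from a single-replicate KINOMEscan panel screen.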

**Q.** With `COC(=O)C(NC(=O)NC1CCN(c2ccnc(Nc3ccc(F)cc3)n2)C1)c1ccccc1` (centres unmarked) [GSK1379712] as the compound, how does the pKd [1] read?
**A.** The pKd was under 5.00.

**Q.** With `Cc1ccc(-c2nc(Nc3ccncc3)c3ccccc3n2)s1` [GSK189015] as the compound, how does the pKd [2] read?
**A.** The pKd was under 5.00.

**Q.** Which results are given for `O=C(Nc1n[nH]c2nc(-c3ccco3)c(Br)cc12)C1CCN(Cc2ccccc2)C1.O=C(O)[C@H](O)[C@@H](O)C(=O)O` (centres unmarked) [SB-742034]?
**A.** pKd [3]: 5.96; pKd [4]: 5.96

**Q.** `Nc1cccc(-c2ccc3c(N)n[nH]c3c2)n1` [GSK2192730] was tested. Which pKd [3] did it give?
**A.** Its pKd is under 5.00.

**Q.** `Cc1cnc(N)c(/C=C/c2cncc(C(=O)NCCc3ccc(Cl)cc3Cl)c2)c1.Cl` [GSK190937] was tested. Which pKd [5] did it give?
**A.** Its pKd is 5.96.

**Q.** `Cc1nccc(-c2c(-c3ccc(F)cc3)ncn2CCCN2CCOCC2)n1.Cl` [SB-282975] was tested. Which pKd [6] did it give?
**A.** The pKd was under 5.00.

**Q.** How did the pKd [6] turn out when `Cc1c(Cn2c3ccccc3n3c(=O)cc(N4CCOCC4)nc23)cccc1C(F)(F)F` [GSK2306394] was run?
**A.** Its pKd is under 5.00.

**Q.** With `Cn1cncc1C(=O)NC1CCN(c2ccnc(Nc3ccc(F)cc3)n2)C1` (centres unmarked) [GSK1379717] as the compound, how does the pKd [7] read?
**A.** Its pKd is under 5.00.

**Q.** `Cc1ccc(NC(=O)Nc2ccc(Cl)c(C(F)(F)F)c2)cc1-c1ccc(C(=O)Nc2ccncc2)cc1` [GSK1398470] was tested. Which pKd [8] did it give?
**A.** The pKd was 6.42.

**Q.** With `O=C1NC(=O)C(c2ccc(Cl)cc2)=C1Nc1cccc(Cl)c1` [SB-317651] as the compound, how does the pKd [9] read?
**A.** The pKd was 5.36.

**Q.** With `CC(=O)c1c(C)c2cnc(Nc3ccc(N4CCNCC4)cn3)nc2n(C2CCCC2)c1=O` as the compound, how does the pKd [10] read?
**A.** The pKd was under 5.00.

**Q.** How did the pKd [11] turn out when `O=C(Nc1n[nH]c2nc(-c3cccs3)c(Br)cc12)C1CC1` [SB-735297] was run?
**A.** The pKd was 6.85.

**Q.** `CS(=O)(=O)CCNCc1nc(-c2ccc3ncnc(Nc4ccc5c(cnn5Cc5ccccc5)c4)c3c2)cs1.Cl.Cl` [GW569716] was tested. Which pKd [7] did it give?
**A.** The pKd was under 5.00.

**Q.** `COc1ccc(Nc2nccc(N3CCC(NC(=O)C(C)c4ccc(Cl)cc4)CC3)n2)cc1` (centres unmarked) [GSK1379812] was tested. Which pKd [4] did it give?
**A.** The pKd was under 5.00.

**Q.** How did the pKd [10] turn out when `Cc1cccc2c(-c3ccncn3)c(-c3ccc(F)cc3)nn12` [GW515532] was run?
**A.** The pKd was under 5.00.

**Q.** How did the pKd [10] turn out when `CCCCc1nn2ncccc2c1-c1ccnc(NC2CC2)n1` [GW684374] was run?
**A.** The pKd was under 5.00.

Source: PMC5540273 (PLoS ONE, 2017)
